The panel holds about 79,000 compounds, 15% with a hit somewhere; the sample as a whole holds those more often. Values without a mark were called inactive. The source made the active and inactive calls. No stated cut-off is given here; in the data, active means growth inhibition above about 70%; inactive means the rest.
Test: NCI Yeast Anticancer Drug Screen. Data for the sgs1 mgt1 strain (AID 161);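 further: 0% = growth of cultures given vehicle only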
Settings: S. cerevisiae sgs1 mgt1 strain, hits give high values; at 50.0 µM unless noted
Method: Growth inhibition of yeast strains with defined genetic alterations is measured as a screen for potential anti-cancer activity. Selected strains with alterations in DNA damage repair or cell cycle control were exposed to compounds and growth inhibition was measured relative to vehicle treated controls. The strain used in this assay is sgs1 mgt1

Row | Compound | growth inhibition
1 | CC1CCC2(OC1)OC1CC3C4CCC5CC(O)CCC5(C)C4C(O)CC3(C)C1C2C (stereo not given) | 43%
2 | BrCC(Br)C1OCCCO1 (stereo not given) | 38.4%
3 | CCOC(=O)C12CCCC1(O)N(NC(N)=O)C(C)=C2C(=O)OC (stereo not given) | 3.05%
4 | CN(C)c1ccc(/[N+]([O-])=N/N2C(=O)c3ccccc3C2=O)cc1 | -20.9%
5 | Cc1ccc(C)c(CCCCS(=O)(=O)O)c1 | -5.75%
6 | O=C1c2cc3c(cc2CC12Cc1cc4c(cc1C2=O)CCC4)CCCC3 (stereo not given) | 1.45%
7 | CCCCCCCCCCCCC(=O)N1CCOCC1 | 99.8% (active)
8 | CC1=NN(C(=O)Nc2ccc(Cl)cc2)C(=O)C2CCC(=O)N12 (stereo not given) | 1.1%
9 | CCOC(=O)C12CCCC1(O)N(NC(=O)OC)C(C)=C2C(=O)OC (stereo not given) | 2.05%
10 | C=CCOC(=O)CCCC1=NC2=CC=CC3=NC(C)=NC(=N1)N23 | 1.45%
11 | O=C(Nc1ccccc1)Nc1ccc([N+](=O)[O-])cc1[N+](=O)[O-] | 26.9%
12 | CC(C)CCC(C)C1CCC2C3CCC4CC(=O)CC4(C)C3CCC12C (stereo not given) | -20.1%
13 | Cc1ccc(Cl)cc1NC(=O)Nc1ccccc1Cl | 6.05%
14 | O=C1CSC(c2ccccc2Cl)N1c1n[nH]c(=S)s1 (stereo not given) | -9.5%
15 | CS(=O)(=O)OCC(Br)C(Br)COS(C)(=O)=O (stereo not given) | 7.7%
16 | CC1CCC(c2cc(-c3ccccc3)n(-c3ccccc3)n2)CC1 (stereo not given) | -2.35%
17 | CC(=O)C(C)(CCN(C)C)c1ccccc1 (stereo not given) | 7.45%
18 | COc1cc2c(c(OC)c1OC)-c1ccc(OC)c(=O)cc1[C@@H](NC=O)CC2 | -22.9%
19 | CCOC(Nc1cc(Cl)cc(Cl)c1)C(=O)c1ccccc1 (stereo not given) | -9.8%
20 | CNC(=O)N(C)Cc1ccccc1 | 2.75%

Row | Compound | growth inhibition
21 | S=C(c1ccccc1)c1cccc2ccccc12 | 58%
22 | COc1ccc(/C(CC2OC(=O)c3ccccc32)=N\NC(=O)C[N+](C)(C)C)cc1 (stereo not given) | 0.4%
23 | C=C1CC(C2OCOC3COCOC32)OC1=O (stereo not given) | -14.8%
24 | CCc1ccc(-c2cc(-c3ccc(CC)cc3)cc(-c3ccc(CC)cc3)c2)cc1 | -18.9%
25 | O=c1c2ccccc2c(=O)c2c1c1c(=O)c3ccccc3c(=O)c1c1c(=O)c3ccccc3c(=O)c21 | 30.2%
26 | Nn1c(-c2ccccc2)nc2ccc(Br)cc2c1=O | 18.5%
27 | COc1ccc(/C(=N\NC(=S)NN)C(c2ccc(OC)cc2)C2C(=O)Oc3ccccc32)cc1 (stereo not given) | 38.4%
28 | COc1ccc(OC)c(NC(=O)CCCC(=O)C(C#N)c2ccc(CC#N)cc2)c1 (stereo not given) | -34.5%
29 | COc1ccc(NC(=O)C(C)Oc2ccc(OCC3CCCCC3)cc2)cc1 (stereo not given) | -42%
30 | COc1ccc(C2=NC(CO)[C@H](c3ccccc3)O2)cc1OC (stereo not given in full) | 8.05%
31 | CCOc1ccccc1N=C(NC(=O)CC)SC | -7.15%
32 | O=C(NC1CCCCC1)/C(=C\c1ccccc1)NC(=O)c1ccccc1 | -28.6%
33 | COC1CCC(=O)N1CN(C(C)=O)c1ccc(C)cc1 (stereo not given) | -25.2%
34 | Cc1ccccc1C(=O)C[n+]1ccccc1C | -5.7%
35 | O=S1(=O)OCCOS(=O)(=O)C1C1c2ccccc2-c2ccccc21 | 18.7%
36 | O=C(O)CC1NC(/C(=C/c2ccccc2O)NC(=O)c2ccccc2)OC1=O (stereo not given) | 15.5%
37 | CC(C)CCN | -3.35%
38 | CC(=O)NC(CCC(C)C)C(=O)O (stereo not given) | 4.75%
39 | CC(=O)Nc1snc(C)c1[N+](=O)[O-] | 6.75%
40 | COCNC(=S)c1ccc(C(N)=O)nc1C(=O)NC(C)(C)C | 5.6%
